Key:
Assay in all cases: log2 ratio of Biotin-Ahx-Ub-VS probe labelling (fragment/DMSO); higher = less target engagement (more negative = stronger competition), active = hit call of the paper (q ≤ 0.05, log2 ratio ≤ -1)
Conditions in all cases: compound concentration: 200 uM; treatment time: 3 h
USP19 = molecular target: T1, USP19 (UniProt O94966)
T1 sequence (whole entry): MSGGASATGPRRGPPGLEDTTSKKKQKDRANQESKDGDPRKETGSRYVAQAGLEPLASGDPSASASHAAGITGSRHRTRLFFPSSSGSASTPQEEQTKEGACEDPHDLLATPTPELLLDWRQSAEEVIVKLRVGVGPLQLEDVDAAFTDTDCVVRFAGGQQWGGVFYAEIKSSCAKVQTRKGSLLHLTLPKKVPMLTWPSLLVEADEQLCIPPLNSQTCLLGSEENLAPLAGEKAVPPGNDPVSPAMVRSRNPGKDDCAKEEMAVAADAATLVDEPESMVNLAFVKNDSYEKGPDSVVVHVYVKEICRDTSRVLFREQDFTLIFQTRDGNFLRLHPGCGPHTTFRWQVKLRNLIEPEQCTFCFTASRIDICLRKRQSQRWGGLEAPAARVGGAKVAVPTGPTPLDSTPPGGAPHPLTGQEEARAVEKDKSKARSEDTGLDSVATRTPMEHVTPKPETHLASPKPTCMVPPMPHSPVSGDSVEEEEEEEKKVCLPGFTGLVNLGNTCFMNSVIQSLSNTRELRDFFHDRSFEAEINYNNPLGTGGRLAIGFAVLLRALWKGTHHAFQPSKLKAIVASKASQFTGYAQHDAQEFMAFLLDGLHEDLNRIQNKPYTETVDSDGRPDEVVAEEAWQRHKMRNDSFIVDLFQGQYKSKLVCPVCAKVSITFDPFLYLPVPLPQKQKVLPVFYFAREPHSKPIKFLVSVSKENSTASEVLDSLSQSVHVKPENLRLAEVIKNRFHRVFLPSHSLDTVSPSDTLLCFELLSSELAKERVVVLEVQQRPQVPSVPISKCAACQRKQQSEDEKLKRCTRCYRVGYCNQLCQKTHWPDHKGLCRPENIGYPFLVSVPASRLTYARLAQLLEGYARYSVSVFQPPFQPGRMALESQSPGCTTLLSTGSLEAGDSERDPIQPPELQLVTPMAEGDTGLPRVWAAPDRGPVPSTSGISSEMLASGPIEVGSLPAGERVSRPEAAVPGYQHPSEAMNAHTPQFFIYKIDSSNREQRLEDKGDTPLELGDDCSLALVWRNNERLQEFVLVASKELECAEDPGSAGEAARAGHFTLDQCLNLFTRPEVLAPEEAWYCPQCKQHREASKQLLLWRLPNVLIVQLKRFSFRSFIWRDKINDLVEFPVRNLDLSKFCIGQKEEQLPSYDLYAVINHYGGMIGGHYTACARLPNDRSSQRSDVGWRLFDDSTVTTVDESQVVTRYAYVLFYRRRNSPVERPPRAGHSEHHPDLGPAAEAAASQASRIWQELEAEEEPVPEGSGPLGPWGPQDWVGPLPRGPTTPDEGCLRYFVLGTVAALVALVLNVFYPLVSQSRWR
How it was run: (§1)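 HEK293T lysate (495 µg per sample, in Tris/CHAPS/IGEPAL buffer with protease inhibitors) was treated in triplicate with fragment at 200 µM or with DMSO for 3 h. It was then treated with Biotin-Ahx-Ub-VS (0.5 µM final) for 1 h. Labelled DUBs were NeutrAvidin-enriched, digested with LysC and trypsin, and run by diaPASEF LC-MS/MS. Spectronaut label-free quantities were global-median-normalised. Values are average log2 ratios fragment/DMSO by unpaired t-test, using proteins with ≥2 unique peptides.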

USP24 = USP24 (UniProt Q9UPU5)
How it was run: as §1

USP25 = molecular target: T2, USP25 (UniProt Q9UHP3)
T2 sequence (whole entry): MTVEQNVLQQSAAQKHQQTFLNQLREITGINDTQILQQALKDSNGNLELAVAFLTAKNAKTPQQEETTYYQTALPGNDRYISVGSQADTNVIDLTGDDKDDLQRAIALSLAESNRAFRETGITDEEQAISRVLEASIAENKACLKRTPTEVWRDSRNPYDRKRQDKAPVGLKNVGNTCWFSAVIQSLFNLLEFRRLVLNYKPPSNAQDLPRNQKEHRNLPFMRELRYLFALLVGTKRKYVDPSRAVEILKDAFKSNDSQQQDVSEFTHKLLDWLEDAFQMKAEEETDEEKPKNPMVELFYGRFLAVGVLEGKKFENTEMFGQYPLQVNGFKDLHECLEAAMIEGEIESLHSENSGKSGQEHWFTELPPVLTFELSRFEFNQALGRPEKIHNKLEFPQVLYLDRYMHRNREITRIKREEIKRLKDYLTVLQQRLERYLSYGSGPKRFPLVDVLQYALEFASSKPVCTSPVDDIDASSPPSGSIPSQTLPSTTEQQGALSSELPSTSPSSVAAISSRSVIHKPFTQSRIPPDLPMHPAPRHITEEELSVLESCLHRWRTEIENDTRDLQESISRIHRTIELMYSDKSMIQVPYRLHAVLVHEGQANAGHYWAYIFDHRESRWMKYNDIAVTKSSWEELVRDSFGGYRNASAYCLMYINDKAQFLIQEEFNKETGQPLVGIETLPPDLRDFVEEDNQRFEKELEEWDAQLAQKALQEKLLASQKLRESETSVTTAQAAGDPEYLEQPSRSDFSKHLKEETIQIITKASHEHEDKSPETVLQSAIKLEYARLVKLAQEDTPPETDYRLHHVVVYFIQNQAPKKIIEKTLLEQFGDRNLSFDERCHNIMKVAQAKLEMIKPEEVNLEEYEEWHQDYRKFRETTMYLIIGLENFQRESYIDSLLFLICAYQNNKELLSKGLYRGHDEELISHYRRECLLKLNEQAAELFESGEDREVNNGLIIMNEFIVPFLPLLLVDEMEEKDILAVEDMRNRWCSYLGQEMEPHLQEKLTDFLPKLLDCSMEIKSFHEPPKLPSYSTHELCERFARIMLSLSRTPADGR
How it was run: as §1

USP28 = molecular target: T3, USP28 (UniProt Q96RU2)
T3 sequence (whole entry): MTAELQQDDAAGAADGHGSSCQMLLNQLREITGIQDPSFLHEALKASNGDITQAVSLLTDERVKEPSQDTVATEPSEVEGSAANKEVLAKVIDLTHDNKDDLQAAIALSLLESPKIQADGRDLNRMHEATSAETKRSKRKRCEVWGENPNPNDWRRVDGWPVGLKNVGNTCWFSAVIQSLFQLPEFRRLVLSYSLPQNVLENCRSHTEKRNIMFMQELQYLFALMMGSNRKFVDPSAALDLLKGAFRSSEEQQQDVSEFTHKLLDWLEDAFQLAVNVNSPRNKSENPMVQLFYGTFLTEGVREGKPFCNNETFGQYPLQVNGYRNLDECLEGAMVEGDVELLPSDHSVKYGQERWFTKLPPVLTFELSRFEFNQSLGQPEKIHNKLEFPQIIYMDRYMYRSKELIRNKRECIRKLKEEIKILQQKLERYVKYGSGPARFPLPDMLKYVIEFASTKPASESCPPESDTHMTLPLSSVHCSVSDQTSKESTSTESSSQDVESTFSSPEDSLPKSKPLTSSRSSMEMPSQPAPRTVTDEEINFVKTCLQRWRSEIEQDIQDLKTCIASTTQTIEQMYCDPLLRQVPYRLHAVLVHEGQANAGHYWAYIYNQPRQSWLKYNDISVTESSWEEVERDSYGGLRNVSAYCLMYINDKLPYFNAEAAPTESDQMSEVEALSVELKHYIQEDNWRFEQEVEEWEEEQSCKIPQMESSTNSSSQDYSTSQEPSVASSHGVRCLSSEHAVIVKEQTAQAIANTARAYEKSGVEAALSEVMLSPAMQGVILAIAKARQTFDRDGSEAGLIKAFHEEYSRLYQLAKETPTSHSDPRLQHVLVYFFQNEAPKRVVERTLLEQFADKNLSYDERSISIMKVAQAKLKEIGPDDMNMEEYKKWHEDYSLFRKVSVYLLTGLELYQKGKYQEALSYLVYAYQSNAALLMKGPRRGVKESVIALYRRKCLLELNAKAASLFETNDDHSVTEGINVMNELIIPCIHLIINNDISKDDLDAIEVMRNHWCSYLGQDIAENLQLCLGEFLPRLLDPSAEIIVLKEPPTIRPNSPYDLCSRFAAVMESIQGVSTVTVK
How it was run: as §1

Measured: log2 ratio of Biotin-Ahx-Ub-VS probe labelling

Sequence of USP24 (Q9UPU5 whole entry): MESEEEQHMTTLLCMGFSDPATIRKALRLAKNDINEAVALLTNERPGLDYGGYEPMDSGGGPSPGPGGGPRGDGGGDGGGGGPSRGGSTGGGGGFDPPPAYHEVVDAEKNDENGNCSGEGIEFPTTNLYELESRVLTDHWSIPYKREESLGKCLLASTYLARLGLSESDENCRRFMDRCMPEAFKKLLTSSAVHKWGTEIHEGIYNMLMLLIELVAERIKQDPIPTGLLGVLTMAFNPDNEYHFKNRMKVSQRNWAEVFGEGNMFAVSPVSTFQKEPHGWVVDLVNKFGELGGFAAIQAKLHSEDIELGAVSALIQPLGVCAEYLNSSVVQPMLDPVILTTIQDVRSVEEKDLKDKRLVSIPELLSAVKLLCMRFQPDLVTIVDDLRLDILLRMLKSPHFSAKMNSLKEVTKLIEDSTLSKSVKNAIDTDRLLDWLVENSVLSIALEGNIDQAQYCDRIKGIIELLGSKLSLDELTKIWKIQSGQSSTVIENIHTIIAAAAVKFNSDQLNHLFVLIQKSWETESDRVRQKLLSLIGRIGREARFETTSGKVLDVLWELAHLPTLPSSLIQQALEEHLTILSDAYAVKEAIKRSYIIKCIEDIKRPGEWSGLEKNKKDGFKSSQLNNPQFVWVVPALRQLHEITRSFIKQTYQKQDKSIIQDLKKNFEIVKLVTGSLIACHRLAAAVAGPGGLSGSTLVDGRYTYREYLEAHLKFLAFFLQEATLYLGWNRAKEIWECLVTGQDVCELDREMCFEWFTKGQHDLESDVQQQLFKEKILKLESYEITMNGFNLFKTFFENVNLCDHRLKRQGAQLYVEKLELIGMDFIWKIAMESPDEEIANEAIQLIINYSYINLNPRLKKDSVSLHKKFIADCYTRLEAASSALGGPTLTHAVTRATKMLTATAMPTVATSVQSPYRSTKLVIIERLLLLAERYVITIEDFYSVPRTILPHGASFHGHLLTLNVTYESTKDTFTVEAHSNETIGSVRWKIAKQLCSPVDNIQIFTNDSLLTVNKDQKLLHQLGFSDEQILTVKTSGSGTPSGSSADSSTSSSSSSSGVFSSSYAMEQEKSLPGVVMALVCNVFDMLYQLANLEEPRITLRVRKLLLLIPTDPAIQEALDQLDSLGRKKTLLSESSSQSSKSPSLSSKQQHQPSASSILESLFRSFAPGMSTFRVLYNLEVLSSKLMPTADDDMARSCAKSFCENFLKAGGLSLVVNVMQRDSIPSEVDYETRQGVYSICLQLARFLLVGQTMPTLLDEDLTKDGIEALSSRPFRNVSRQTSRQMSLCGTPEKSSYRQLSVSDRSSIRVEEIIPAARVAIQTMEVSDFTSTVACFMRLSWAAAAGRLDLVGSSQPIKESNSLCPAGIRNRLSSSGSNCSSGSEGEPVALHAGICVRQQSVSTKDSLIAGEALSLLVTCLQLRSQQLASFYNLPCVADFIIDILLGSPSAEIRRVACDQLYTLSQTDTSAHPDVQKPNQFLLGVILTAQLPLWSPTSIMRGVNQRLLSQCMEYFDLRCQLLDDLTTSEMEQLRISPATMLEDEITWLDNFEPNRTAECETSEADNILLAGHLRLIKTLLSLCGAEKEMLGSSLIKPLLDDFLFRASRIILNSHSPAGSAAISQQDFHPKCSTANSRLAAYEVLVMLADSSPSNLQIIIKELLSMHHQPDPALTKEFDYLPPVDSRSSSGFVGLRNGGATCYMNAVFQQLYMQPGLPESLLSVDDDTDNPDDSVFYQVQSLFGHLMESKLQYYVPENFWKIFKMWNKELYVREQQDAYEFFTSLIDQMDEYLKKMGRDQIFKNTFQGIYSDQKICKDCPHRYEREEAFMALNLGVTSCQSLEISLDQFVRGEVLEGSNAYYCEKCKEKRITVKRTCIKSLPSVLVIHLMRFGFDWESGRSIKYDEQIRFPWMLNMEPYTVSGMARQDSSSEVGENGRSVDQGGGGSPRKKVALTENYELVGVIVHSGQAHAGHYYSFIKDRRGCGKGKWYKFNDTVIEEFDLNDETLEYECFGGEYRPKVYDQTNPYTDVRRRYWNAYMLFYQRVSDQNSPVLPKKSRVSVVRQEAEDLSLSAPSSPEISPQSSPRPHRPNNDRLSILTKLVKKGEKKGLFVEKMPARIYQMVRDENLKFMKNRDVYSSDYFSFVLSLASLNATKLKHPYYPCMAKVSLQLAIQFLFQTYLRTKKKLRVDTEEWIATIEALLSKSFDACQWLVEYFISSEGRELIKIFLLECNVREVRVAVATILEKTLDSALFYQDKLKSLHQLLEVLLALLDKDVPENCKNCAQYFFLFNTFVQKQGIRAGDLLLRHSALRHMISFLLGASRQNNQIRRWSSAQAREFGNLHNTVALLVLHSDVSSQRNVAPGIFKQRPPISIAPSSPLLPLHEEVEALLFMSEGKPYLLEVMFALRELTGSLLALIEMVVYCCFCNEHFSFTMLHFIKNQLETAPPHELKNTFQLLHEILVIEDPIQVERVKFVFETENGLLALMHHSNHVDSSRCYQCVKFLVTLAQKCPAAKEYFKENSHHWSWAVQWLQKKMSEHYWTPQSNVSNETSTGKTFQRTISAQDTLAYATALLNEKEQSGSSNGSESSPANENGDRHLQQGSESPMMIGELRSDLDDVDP

Cc1n[nH]c(=O)c2c(NC(=O)CCl)oc(C)c12
inactive: USP19 -0.168 | USP24 -0.0362 | USP25 0.114 | USP28 -0.11

Reference: the supplement of paper PMC11732987, “Enantioselective OTUD7B fragment discovery through chemoproteomics screening and high-throughput optimisation” (Communications Chemistry, 2025)
